Data taken from PubChem BioAssay.
Where “and” joins values, the source holds several entries; their conditions need not be identical. Equal entries are not always repeated. For part of these data: Measured potencies and affinities stand elsewhere. Calls of active or inactive are those of the source.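 The calls were made as follows, unless noted: active = compounds whose cell count with miR-34 switched on is under 0.7 times the count with it off; inactive = the rest.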

How the values were obtained:
[1] = blockers of polyQ-driven CASP3 activation – cell-based (AID 1583); conditions: polyglutamine-induced caspase-3 activation, cell assay; stronger effect = higher value;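 tested at 10 µM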
[2] = yeast 75Q aggregation reduction – 75Q-TubU reporter (AID 1593); conditions: Yeast 75Q polyglutamine aggregation reporter
[3] = restoration of touch response, mutant HTT neurons – whole organism, C. elegans mechanosensory neurons, N-terminal huntingtin (AID 1599); conditions: C. elegans polyQ-huntingtin mechanosensory neurons, stronger effect = higher value
[4] = blockers of cytochrome c efflux from mitochondria – biochemical, purified mitochondria (AID 1603); conditions: stronger effect = lower value;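 also: mouse liver mitochondria challenged with calcium chloride; signal normalized to the plate average as 100%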
[5] = polyglutamine aggregate formation blockers (AID 1604); conditions: polyglutamine-induced protein aggregation inhibition assay; stronger effect = higher value; tested at 2.5 µM
[6] = glutamate transport activators, MN-1 cells, MN-1 cell line (AID 1612); conditions: MN-1 motor neuron cells, stronger effect = higher value;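 also: tested at 1 µM final; 0% = mean of DMSO vehicle wells on each plate; positive means more glutamate uptake than control and negative means less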
[7] = GFP-Q80 aggregate reduction, neuronal-like cells, cell-based, NGF-treated PC12, GFPQ80 (AID 1614); conditions: PC12 NGF-treated GFP-polyQ80 inclusion reduction;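 also: lower means fewer inclusions and 0 means no inclusions at all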
[8] = 75Q-TubH aggregate inhibition, S. cerevisiae, yeast (AID 1616); conditions: S. cerevisiae 75Q-TubH polyglutamine aggregation suppression; stronger effect = higher value
[9] = compounds altering circadian rhythm period length – cell-based, LOPAC library, luminescence reporter (AID 2774; call rule not given here;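 also: values are relative to mean of DMSO wells on each plate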); conditions: circadian reporter cells, at 7 µM, actives lie on both sides
[10] = compounds altering viability of human ES cells (AID 493140; call rule not given here;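 also: cells exposed to compounds for four days before counting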); conditions: human embryonic stem cell survival screen; stronger effect = higher value
[11] = P. berghei load reduction in hepatocytes – cell-based, HepG2, luciferase luminescence, HepG2 viability, primary screen (AID 624349; in the data active = parasite load remaining mostly below about 12%, no sharp cut-off; inactive = mostly above about 10%;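 also: 100% = mean of DMSO negative control wells on the same plate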); conditions: P. berghei liver stage in HepG2, luciferase luminescence, concentration not given here; parasite load remaining: stronger effect = lower value; viability: measured here: HepG2 viability without parasites
[12] = biological target: 6-phosphogluconate dehydrogenase, decarboxylating (Homo sapiens) (UniProt P52209); experiment: inhibition of human phosphogluconate dehydrogenase – biochemical, recombinant enzyme, NADPH absorbance, primary screen (AID 1159550;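 active = at least 20% inhibition of 6-phosphogluconate dehydrogenase activity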); conditions: recombinant 6PGD, NADPH absorbance 341 nm; at 10 µM; stronger effect = higher value
[13] = EMT-state selective cytotoxicity in co-culture – imaging, PC-3E GFP, TEM4-18 mCherry, primary screen (AID 1345086;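 active = compounds killing one labelled cell type while sparing the other, by normalised counts and ratio limits, not self-fluorescent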;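 as to all read-outs here: cells exposed to compound for 72 h before imaging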;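 as to red/green cell ratio (normalised): normalised mesenchymal count divided by normalised epithelial count so high means epithelial killing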); conditions: PC-3E GFP / TEM4-18 mCherry co-culture, imaging cell counts, at 1 µM; for red/green cell ratio (normalised): actives lie on both sides, counts scaled to control wells, 1 = unselective
[14] = viability loss with induced miR-34 in A549 – imaging, A549 dox-inducible miR-34, nuclei and caspase counts, primary screen (AID 1347080); conditions: A549 miR-34 inducible, Hoechst nuclei count, 48 h
[15] = blockers of cellular phospholipid synthesis – cell-based, LOPAC library, screen 4, primary screen (AID 1347384; call rule not given here); conditions: animal cells, phospholipid biosynthesis inhibition screen; at 10 µM
[16] = MELAS cybrid and Rieske KO viability enhancers – cell-based, MELAS cybrids, Rieske KO mouse fibroblasts, CellTiter-Glo, primary screen (AID 1508586;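 active = mean z-score across replicates of 1.96 or higher in either the MELAS or the Rieske mutant cell line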;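 also: z relative to plate mean and SD of compound and empty wells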); conditions: low glucose
[17] = biological target: NAD(+) hydrolase SARM1 (Homo sapiens) (UniProt Q6SZW1); experiment: blocking NAD cleavage by SARM1 SAM-TIR – cell lysate, NAD-Glo luminescence (AID 1508614;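 active = compound whose remaining NAD level is above about 45 nM, limit read from the data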;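 also: higher remaining NAD means stronger inhibition of SARM1 NADase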); conditions: SAM-TIR HEK293T lysate NADase, at 1 µM, stronger effect = higher value
[18] = biological target: Mitogen-activated protein kinase 7 (Homo sapiens) (UniProt Q13164); experiment: Gal4-ERK5 driven luciferase induction – cell-based, HTS, primary screen (AID 1508626;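 active = luciferase signal above three times the same-plate solvent-only control wells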;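 also: luciferase driven by Gal4-ERK5 fusion binding five Gal4 sites before minimal TATA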); conditions: HeLa Gal4-ERK5 transactivation, 18 h, at 5 µM, stronger effect = higher value
[19] = galactose survival enhancers in mitochondrial complex I cybrids – cell-based, galactose medium, ATP luminescence, primary screen (AID 1645843;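 active = z-score of at least 1.8 in each of two replicates, scored against plate mean and spread of sample wells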;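 also: positive z means more ATP and so rescue of galactose-driven cybrid death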); conditions: complex I mutant cybrid cells, 72 h, stronger effect = higher value
[20] = measured here: epithelial PC-3E GFP cell survival
[21] = measured here: mesenchymal TEM4-18 mCherry cell survival
[22] = stronger effect = lower value, cell number ratio, induced over uninduced
[23] = measured here: relative caspase fold change +Dox/-Dox
[24] = measured here: total cells with miR-34 induction, stronger effect = lower value
[25] = measured here: total cells without miR-34 induction
[26] = MELAS cybrid survival, CellTiter-Glo 48 h, stronger effect = higher value
[27] = Rieske KO mouse fibroblast survival, CellTiter-Glo 72 h

Chain of Mitogen-activated protein kinase 7 (Homo sapiens) (Q13164 whole entry, looked up, the tested form may be a part): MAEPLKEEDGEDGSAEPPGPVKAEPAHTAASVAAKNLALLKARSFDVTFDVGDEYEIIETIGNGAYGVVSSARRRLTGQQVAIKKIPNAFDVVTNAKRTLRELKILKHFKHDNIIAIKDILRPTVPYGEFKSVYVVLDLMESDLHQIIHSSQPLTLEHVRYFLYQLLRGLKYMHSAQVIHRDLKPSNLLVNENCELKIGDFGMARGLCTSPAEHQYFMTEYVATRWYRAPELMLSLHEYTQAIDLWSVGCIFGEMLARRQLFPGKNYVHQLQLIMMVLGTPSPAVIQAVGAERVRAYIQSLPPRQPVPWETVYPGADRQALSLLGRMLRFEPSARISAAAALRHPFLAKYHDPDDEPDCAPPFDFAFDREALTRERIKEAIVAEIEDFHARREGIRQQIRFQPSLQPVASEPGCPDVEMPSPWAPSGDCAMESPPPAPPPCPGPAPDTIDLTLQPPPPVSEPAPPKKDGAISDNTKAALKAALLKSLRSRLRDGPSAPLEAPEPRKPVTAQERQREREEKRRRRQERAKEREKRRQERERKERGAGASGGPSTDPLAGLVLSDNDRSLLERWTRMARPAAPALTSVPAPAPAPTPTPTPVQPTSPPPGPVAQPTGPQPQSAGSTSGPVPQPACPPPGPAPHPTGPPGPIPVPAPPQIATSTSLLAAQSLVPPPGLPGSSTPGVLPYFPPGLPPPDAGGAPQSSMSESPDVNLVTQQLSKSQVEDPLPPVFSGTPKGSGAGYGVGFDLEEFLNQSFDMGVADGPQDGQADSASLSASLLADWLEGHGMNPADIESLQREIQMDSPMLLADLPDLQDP
Chain of 6-phosphogluconate dehydrogenase, decarboxylating (Homo sapiens) (P52209 whole entry, looked up): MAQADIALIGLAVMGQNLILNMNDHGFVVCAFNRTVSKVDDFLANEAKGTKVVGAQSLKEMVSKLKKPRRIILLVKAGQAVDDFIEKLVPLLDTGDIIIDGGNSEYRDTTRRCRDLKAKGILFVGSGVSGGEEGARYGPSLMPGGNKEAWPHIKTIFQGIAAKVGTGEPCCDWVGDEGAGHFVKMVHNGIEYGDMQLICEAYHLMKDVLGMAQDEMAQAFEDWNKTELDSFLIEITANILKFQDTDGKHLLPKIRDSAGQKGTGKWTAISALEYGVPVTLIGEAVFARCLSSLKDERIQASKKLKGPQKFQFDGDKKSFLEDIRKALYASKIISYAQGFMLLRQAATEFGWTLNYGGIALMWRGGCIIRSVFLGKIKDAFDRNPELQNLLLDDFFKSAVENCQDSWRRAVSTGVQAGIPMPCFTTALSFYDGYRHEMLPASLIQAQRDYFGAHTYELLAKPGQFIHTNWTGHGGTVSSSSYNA
Chain of NAD(+) hydrolase SARM1 (Homo sapiens) (Q6SZW1 whole entry, looked up, the tested form may be a part): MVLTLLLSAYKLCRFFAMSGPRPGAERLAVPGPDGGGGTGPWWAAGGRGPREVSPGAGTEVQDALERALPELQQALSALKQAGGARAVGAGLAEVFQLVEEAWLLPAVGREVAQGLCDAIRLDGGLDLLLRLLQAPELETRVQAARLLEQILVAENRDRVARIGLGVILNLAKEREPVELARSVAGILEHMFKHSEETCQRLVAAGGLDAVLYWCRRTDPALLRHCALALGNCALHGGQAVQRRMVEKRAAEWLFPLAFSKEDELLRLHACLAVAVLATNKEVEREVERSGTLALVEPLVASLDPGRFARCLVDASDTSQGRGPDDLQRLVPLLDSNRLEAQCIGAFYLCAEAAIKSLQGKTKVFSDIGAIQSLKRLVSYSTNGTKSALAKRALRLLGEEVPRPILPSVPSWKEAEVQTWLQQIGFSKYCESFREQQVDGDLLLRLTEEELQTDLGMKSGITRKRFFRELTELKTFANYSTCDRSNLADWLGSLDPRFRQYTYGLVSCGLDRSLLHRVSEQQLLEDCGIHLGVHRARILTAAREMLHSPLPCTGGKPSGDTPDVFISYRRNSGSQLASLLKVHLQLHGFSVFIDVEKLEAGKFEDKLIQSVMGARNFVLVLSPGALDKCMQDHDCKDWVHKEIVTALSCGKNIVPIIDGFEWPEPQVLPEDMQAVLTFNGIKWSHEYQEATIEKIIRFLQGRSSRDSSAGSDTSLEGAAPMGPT

Question: What does the source list for `CCn1nc(C(=O)O)c(=O)c2cc3c(cc21)OCO3`?
Answer: inhibition [1]: 20.5%; score [2]: 0.7; rescue above control [3]: 3.16; cytochrome c release ratio [4]: 0.93; inhibition of aggregation [5]: 18.2%; glutamate uptake change [6]: -5.25%; inclusion score [7]: 2; aggregation suppression score [8]: 0.697; period change [9]: 0.04 h (inactive); survival [10]: 2.42 (inactive); parasite load remaining [11]: 87.3% (inactive) and 66.8% (inactive); viability [11]: 99.6% and 76.9% and 91.7%; inhibition [12]: 6.67% (inactive); red/green cell ratio (normalised) [13]: 1.25 (inactive); normalised cell number [13, 20]: 1.11; normalised cell number [13, 21]: 1.38; fold change [14, 22]: 0.983 (inactive) and 0.931 (inactive) and 0.893 (inactive); fold change [14, 23]: 1.81 and 0.999 and 1.16; cell count [14, 24]: 10100 and 8650 and 10900; cell count [14, 25]: 10300 and 9290 and 12200; outcome [15]: inactive; z-score [16, 26]: -0.474 (inactive); z-score [16, 27]: -0.663; remaining NAD [17]: 10 nM (inactive); luciferase signal [18]: 32 AU (inactive); z-score [19]: 0.215 (inactive)

Question: With `C1CCc2nnnn2CC1` as the compound, how does the period change [9] read?
Answer: -0.075 h (inactive)

Question: What about the survival [10] of the same compound?
Answer: 27.4 (inactive)

Question: What about the parasite load remaining [11] of the same compound?
Answer: 23.8% (inactive) and 86.6% (inactive) and 79.3% (inactive)

Question: And the viability [11]?
Answer: 50.2% and 91.9% and 103%

Question: And the inhibition [12]?
Answer: 10.8% (inactive)

Question: And the red/green cell ratio (normalised) [13]?
Answer: 1.25 (inactive)

Question: And the normalised cell number [13, 20]?
Answer: 1.11

Question: And the normalised cell number [13, 21]?
Answer: 1.38

Question: What about the outcome [15] of the same compound?
Answer: inactive

Question: What about the z-score [16, 26] of the same compound?
Answer: -0.00315 (inactive)

Question: And the z-score [16, 27]?
Answer: -0.232

Question: And the remaining NAD [17]?
Answer: 10 nM (inactive)

Question: And the luciferase signal [18]?
Answer: 96 AU (inactive)

Question: And the z-score [19]?
Answer: 0.7 (inactive) and 0.6 (inactive)

Question: Which results are given for `OCc1ccccc1O[C@@H]1O[C@H](CO)[C@@H](O)[C@H](O)[C@H]1O`?
Answer: inhibition [1]: -10.9%; score [2]: 1.23; rescue above control [3]: -13.2; cytochrome c release ratio [4]: 0.94; inhibition of aggregation [5]: 25.2%; glutamate uptake change [6]: -4.1%; inclusion score [7]: 2; aggregation suppression score [8]: 1.3; parasite load remaining [11]: 107% (inactive) and 32.5% (inactive); viability [11]: 66.8% and 91.3%; inhibition [12]: 16.9% (inactive); red/green cell ratio (normalised) [13]: 0.91 (inactive); normalised cell number [13, 20]: 0.63; normalised cell number [13, 21]: 0.57; fold change [14, 22]: 0.934 (inactive); fold change [14, 23]: 2.93; cell count [14, 24]: 12100; cell count [14, 25]: 13000; remaining NAD [17]: 10 nM (inactive); luciferase signal [18]: 72 AU (inactive)

Question: What does the source list for `O=C(/C=C/c1ccc(O)c(O)c1)OCCc1ccccc1`?
Answer: period change [9]: 0.335 h (inactive); inhibition [12]: 14% (inactive); red/green cell ratio (normalised) [13]: 0.72 (inactive); normalised cell number [13, 20]: 1.3; normalised cell number [13, 21]: 0.94; fold change [14, 22]: 1.03 (inactive) and 1.01 (inactive) and 1.12 (inactive); outcome [15]: inactive; luciferase signal [18]: 56 AU (inactive); z-score [19]: -1.37 (inactive) and -0.615 (inactive)
